Source: PubChem
KLK7 zymogen act: activates the human kallikrein-7 zymogen; purified proKLK7, EDANS-DABCYL substrate fluorescence; 100% is mature enzyme control, 0% vehicle; actives 0.9% (n = 370,000); P49862; activation, % at 7 µM;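 active = activation above the mean of all tested compounds plus 3 SD, computed per campaign excluding outliers beyond control limits, cut at about 13% in these data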
ADAM17 inh: ADAM17 inhibition, QFRET primary screen; recombinant ADAM17, EDANS/DABCYL FRET peptide cleavage; inhibition, % at 6.95 µM; actives 0.83% (n = 370,000); AID 720648;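 active = inhibition above the mean of compounds lying between control limits plus 3 SD, set per campaign, cut at about 8.5% in these data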;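 also: 0% = DMSO-only wells as the low control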
PLC-gamma1 inh: PLC-gamma1 (human) inhibition, primary screen; inhibition, % at 12.2 µM; P19174; purified PLC-gamma1, fluorogenic substrate, fluorescence; actives 0.84% (n = 370,000); in the data active = inhibition above about 9.5%
HGIII-sPLA2 inh: Blocks human group III sPLA2 activity; inhibition, % at 12.2 µM; AID 743126; QFRET BODIPY PC-A2 liposome hydrolysis, fluorescence; actives 0.56% (n = 370,000); Q9NZ20;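 active = inhibition above mean plus 3 SD of compounds lying within the high and low control bounds, cut at about 19% in these data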;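 also: 0% = median of test compound wells and 100% = no enzyme DMSO wells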
PLC-beta3 inh: blocks human PLC-beta3 enzyme activity; Q01970; Purified PLC-beta3, fluorogenic substrate, fluorescence; actives 0.18% (n = 370,000); inhibition, % at 12.2 µM; in the data active = inhibition above about 11%;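 also: 0% = median of compound wells on plate and 100% = full blocker control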
ADAM10 inh: ADAM10 inhibition, QFRET primary screen; O14672; recombinant ADAM10, EDANS/DABCYL FRET peptide cleavage, 3 h; inhibition, % at 7 µM; actives 0.62% (n = 370,000); AID 720582;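 active = inhibition above a per-campaign cutoff equal to the mean of compounds falling between control-based bounds plus 3 SD, cut at about 20% in these data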;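 also: 0% = DMSO wells while the 100% control is not disclosed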
KLK7 act conf: proKLK7 activation, confirmation. activation, % at 7 µM. purified proKLK7, EDANS-DABCYL substrate fluorescence; scaled: vehicle 0, mature enzyme 100. shares compounds with KLK7 zymogen act. actives 68% (n = 3,200);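 active = activation, as change over the incubation, above the mean of all tested compounds plus 3 SD, cut at about 13% in these data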
EDANS interfere: counter-screen for kallikrein-7 activators: EDANS-DABCYL optical interference; activation, % at 7 µM; shares compounds with KLK7 zymogen act; actives 80% (n = 3,200); EDANS-DABCYL substrate fluorescence interference, no enzyme, 4 h; solvent 0%, active enzyme control 100%; AID 686952;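 active = activation above the all-compound mean plus 3 SD, ignoring values outside control-based bounds, cut at about 4.8% in these data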;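 also: value is the 4 h activation minus the activation read at time zero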
K7 EDANS ctr: EDANS fluorescence interference in dose response, no enzyme | actives 20% (n = 250) | EC50, µM | EDANS-DABCYL peptide fluorescence interference | AID 720493 | shares compounds with KLK7 zymogen act;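 active = compounds that raise the fluorescence signal in this interference counterscreen, with EC50 at or below 10 µM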;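 also: intact quenched peptide substrate alone read at 355 nm excitation and 520 nm emission; signal is fluorescence gain from T0 to T4 after four hours at room temperature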
Starred values were filed as active, the others as inactive; i = inactive; · = not tested or not shown. Rows were chosen to be rich in hits. Some 3.4% of all compounds tested hit in one or more screens of this group.

SMILES | KLK7 zymogen act | ADAM17 inh | PLC-gamma1 inh | HGIII-sPLA2 inh | PLC-beta3 inh | ADAM10 inh | KLK7 act conf | EDANS interfere | others
O=C(Oc1ccc2ccc(=O)oc2c1)c1ccco1 | 180* | i | i | -1 | i | i | 705* | 729*
CC(C)CNc1cccc2c1S(=O)(=O)N(Cc1cn(Cc3cccc(C(F)(F)F)c3)nn1)Cc1ccccc1O2 | -9 | -2 | -31 | 1 | -18 | -15 | · | ·
CCN1CCN(Cc2c(O)c(Cl)cc3c(C)cc(=O)oc23)CC1 | 71* | i | i | -3 | i | i | 81* | 80*
O=c1cc(CN2CCOCC2)c2cc(Cl)c(O)cc2o1 | 54* | i | i | 9 | i | i | 63* | 77*
CCOC(=O)CCCNC(=O)COC(=O)c1cc2ccccc2cc1O | 25* | -4 | -73 | -3 | -92 | -10 | 19* | 19*
Nc1cccc2[nH]c(=O)c3ccccc3c12 | 20* | -327 | -267 | -3 | -343 | i | 21* | 21*
CCCCc1c(-c2ccccc2OC)ncn1Cc1cccc(C)c1 | 1 | 4 | 4 | -8 | 4 | 3 | · | ·
CC(=O)Nc1nc2ccccc2n1CCOc1ccccc1 | 0 | -3 | 1 | -5 | -10 | 4 | · | ·
CC1CCCN(CCCNC(=O)c2cc3c(s2)-c2ccccc2OC3)C1 (stereo not given) | 43* | i | i | -5 | i | i | 63* | 78*
O=C(OC12CCCN(C1)/C(=C/c1cccc(Cl)c1)C2)c1ccc(F)cc1 (stereo not given) | 0 | 4 | 2 | 3 | -3 | 2 | · | ·
C[C@@H]1[C@H](O)[C@@H](C)/C=C/C=C/C=C/C=C/C=C/C=C/C=C/[C@H](OC2O[C@H](C)[C@@H](O)[C@H](N)[C@@H]2O)C[C@@H]2O[C@](O)(C[C@@H](O)C[C@@H](O)[C@H](O)CC[C@@H](O)C[C@@H](O)CC(=O)O[C@H]1C)C[C@H](O)[C@H]2C(=O)O (stereo not given in full) | 9 | -19 | -109 | -68 | -147 | -71 | · | ·
CN(C)C(=O)c1cccc(-c2cnc3c(NC=O)cc(-c4ccccc4N(C)C)cn23)c1 | 105* | -37 | i | -419 | i | -109 | 217* | 237*
Brc1ccc(/C=N/Nc2ccc3ccccc3n2)cc1 | -1 | -2 | -4 | 16 | -5 | 5 | · | ·
CCC(C)NC(=O)CSc1nnc(-c2cc(OC)c(OC)c(OC)c2)o1 (stereo not given) | 0 | 2 | 1 | 3 | 3 | 0 | · | ·
O=C(Nc1ccc(Br)cc1)OCCCN1CCC2(CCCCC2)C1=O | 1 | 0 | 0 | 6 | -1 | -24 | · | ·
Cc1ccc(OCc2nnc(SCC(=O)Nc3ccc4c(c3)OCO4)n2Cc2ccco2)cc1 | 0 | 4 | 0 | -28 | 2 | 7 | · | ·
CN(C(=O)NC1CCCCC1)[C@H]1C[C@H]2c3[nH]c4ccccc4c3CCN2C(=O)[C@H]1CO | -26 | -274 | -412 | -3 | i | i | · | ·
CCO[C@@H]1OC(C(=O)NCc2ccccc2)=C[C@H](c2ccc(Br)cc2)[C@H]1CCCO | 1 | 3 | 3 | -13 | 2 | 12 | · | ·
CC1CN(C(=O)COC(=O)c2cc3ccccc3cc2O)CC(C)O1 (stereo not given) | 14* | -7 | -61 | 5 | -89 | -15 | 17* | 17*
Cc1[nH]c2ccccc2c1CC(=O)Nc1ccc(Nc2cccnc2)c(-c2cc(F)cc(F)c2)c1 | -4 | -19 | -19 | -21 | -34 | -67 | · | ·
COc1ccc(CNC(=O)c2sc3nc(C)c(Cl)c(C)c3c2N)cc1 | -202 | -87 | -318 | 1 | -431 | -273 | · | ·
O=C1Nc2ccc(S(=O)(=O)N3CCOCC3)c3cccc1c23 | 35* | -212 | i | -5 | i | i | 58* | 57*
COc1cc2c(cc1OC)CN(Cc1cc(=O)oc3cc(C)c(Cl)cc13)CC2 | 15* | -31 | -146 | -26 | -146 | -90 | -8 | -6
Cc1oc2c(c(C)cc3oc(=O)c(CC(=O)N[C@@H](CCCNC(N)=O)C(=O)O)c(C)c32)c1C | 22* | -90 | i | 2 | i | -233 | 21* | 14* | K7 EDANS ctr=>69
Cc1ccc(SCCN2CCC(C)CCC2=O)cc1 (stereo not given) | 0 | -6 | 2 | 5 | -1 | 5 | · | ·
